# Rows were chosen to be rich in hits. Some 9.9% of all compounds tested hit in one or more screens of this group.
# Tau ThT inhib: inhibitors of human tau fibril formation, thioflavin T binding | P10636 | recombinant tau K18 P301L, heparin-induced fibrillization, ThT fluorescence | Potency, µM (doses to about 57.4 µM), without a hit: top-dose activity, negative = inhibition, actives largely listed as inhibitors | hit rate 2.1% among 270,000 | AID 1460; also: nearly all actives have a fitted effect of over 55% in size
# Target sequence (P10636 561-689 P618L limits assumed): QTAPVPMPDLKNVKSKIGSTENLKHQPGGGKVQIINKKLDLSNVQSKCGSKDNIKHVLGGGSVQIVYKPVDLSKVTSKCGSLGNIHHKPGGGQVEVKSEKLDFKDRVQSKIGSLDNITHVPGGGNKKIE
#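 In this qHTS, human K18 P301L tau is incubated with compound and heparin for 6 hr at 37 C, and Thioflavin T fluorescence then reports fibril load.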
# KDM4E inh: inhibitors of human JMJD2E histone demethylase; B2RXH2; JMJD2E catalytic domain, FDH-coupled NADH fluorescence (FDH is formaldehyde dehydrogenase); Potency, µM (doses to about 57.1 µM), inactives show at the highest dose activity change, negative = inhibition, usual class: inhibitors; hit rate 1.6% among 230,000; AID 2147; active = well fitted inhibition curve with a large enough effect, not every such curve was filed as active; inconclusive = small, poorly fitted or top-dose-only effect, or another doubt; inactive = no such curve, though single readings can be large or run the other way;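 also: 0% = wells with enzyme and -100% = buffer wells without enzyme; nearly all actives have a fitted effect of over 50% in size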
# HPGD inh: inhibitors of human 15-hydroxyprostaglandin dehydrogenase (HPGD) | purified HPGD, NADH fluorescence kinetic, PGE2 substrate | Potency, µM, inactives show at the highest dose activity change, negative = inhibition, actives largely listed as inhibitors | hit rate 4.3% among 150,000 | AID 894; active = well fitted inhibition curve with a large enough effect, not every such curve was filed as active; inconclusive = small, poorly fitted or top-dose-only effect, or another doubt; inactive = no such curve, though single readings can be large or run the other way
#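 NADH formation kinetics: reaction with 30 uM PGE2 and 1 mM NAD+ (final), 20 nM enzyme, Tris-HCl pH 8 with Tween 20, after 15 min compound preincubation at room temperature. Fluorescence change, last versus first of five reads.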
# ALDH1A1 inh: inhibitors of human aldehyde dehydrogenase 1A1; Purified ALDH1A1, NADH fluorescence, propionaldehyde substrate; Potency, µM (doses to about 75.3 µM), for inactives: at the top dose activity, negative = inhibition, hits mostly inhibitors; hit rate 7.3% among 220,000; AID 1030; active = well fitted inhibition curve with a large enough effect, not every such curve was filed as active; inconclusive = small, poorly fitted or top-dose-only effect, or another doubt; inactive = no such curve, though single readings can be large or run the other way;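 also: plate controls were no enzyme wells and a reference inhibitor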
# Target sequence (P00352 whole entry, looked up): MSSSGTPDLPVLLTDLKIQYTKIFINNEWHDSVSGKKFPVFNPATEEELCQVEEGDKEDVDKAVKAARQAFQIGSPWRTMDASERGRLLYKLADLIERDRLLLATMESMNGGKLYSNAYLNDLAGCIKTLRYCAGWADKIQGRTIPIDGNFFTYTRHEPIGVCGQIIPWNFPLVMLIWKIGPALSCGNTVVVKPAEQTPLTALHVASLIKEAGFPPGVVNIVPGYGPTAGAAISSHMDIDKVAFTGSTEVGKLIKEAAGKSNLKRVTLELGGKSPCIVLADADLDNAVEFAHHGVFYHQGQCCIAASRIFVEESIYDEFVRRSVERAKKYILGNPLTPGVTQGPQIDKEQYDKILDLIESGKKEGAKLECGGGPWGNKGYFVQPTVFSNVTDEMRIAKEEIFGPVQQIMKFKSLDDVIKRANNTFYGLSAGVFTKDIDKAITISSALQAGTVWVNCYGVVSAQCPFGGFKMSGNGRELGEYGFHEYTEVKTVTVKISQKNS
# Tau fibril FP: inhibitors of human tau fibril formation; Potency, µM (top dose mostly 57.7 µM), without a hit: at the top dose activity, negative = inhibition, most hits filed as inhibitors; K18 P301L tau heparin fibrillization, Alexa594 FP, 6 h; AID 1468; hit rate 0.39% among 280,000; P10636; also: nearly all actives have a fitted effect of over 55% in size
#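 FP of Alexa 594-tau after heparin (20 uM) induction. Substrate: human K18 P301L, 15 uM unlabeled, 0.24 uM labeled. Buffer 100 mM sodium acetate pH 7. 6 hr, 37 C.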
# Tau fluor cs: counter-screen for tau fibril formation inhibitors; AID 1463; Potency, µM (top dose mostly 57.7 µM), for the others: at the top dose activity change, negative = decrease; hit rate 0.93% among 280,000; tau K18 P301L (four-repeat tau fragment) Alexa594 fluorescence, heparin fibrillization; also: nearly all actives have a fitted effect of over 55% in size
#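 Human K18 P301L tau (15 uM unlabeled plus 0.24 uM Alexa 594-labeled, final) in 100 mM sodium acetate pH 7 was mixed with compound and 20 uM heparin and incubated 6 hr at 37 C.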
# The depositor's hits bear a star; ? = inconclusive; . = not tested or not shown; [ ] = another dose, or the depositor's remark. Unless noted, calls follow the shape of the dose curve; as a rule, active = well fitted curve in the direction sought with a large enough effect; inconclusive = small, poorly fitted or top-dose-only effect, or another doubt; inactive = no such curve, though single readings can be large; an effect the other way counts as inactive or inconclusive. Unless noted, % is scaled to controls: 0 for no effect and ±100 for the full control effect; potency is read from the fitted curve at half-maximal effect.
SMILES,Tau ThT inhib,KDM4E inh,HPGD inh,ALDH1A1 inh,Tau fibril FP,Tau fluor cs
O=C(NCC(=O)N(c1cccnc1)C(C(=O)NC1CCCC1)c1cccs1)c1ccco1 (stereo unspecified),-6%,3%,.,-6%,2%,-6%
O=C1Nc2ccccc2/C1=N/N=C/c1ccc(-c2ccc([N+](=O)[O-])cc2)o1,2.8µM*,3%,.,16%,3%,-28%
CCOC(=O)c1cnc(SCc2ccccc2)nc1N,-4%,-4%,-19%,?,5%,-1%
CC1CCN(c2nc3ccc(C(=O)N4CCN(Cc5ccc6c(c5)OCO6)CC4)cc3s2)CC1,?,-10%,18µM*,?,12%,-9%
O=C(NC1(O)C(=O)c2ccccc2C1=O)c1ccc(C(F)(F)F)cc1,.,?,.,.,?,-15%
FC(F)Sc1ccc(N=C2NN=C(c3ccc4c(c3)OCCO4)CS2)cc1,?,0%,-8%,?,1%,?
Cc1noc(C)c1-c1nc(N2CCN(C)CC2)c2ccccc2n1,.,.,.,9%,.,.
COCCCNC(=O)/C=C/c1ccc(Cl)cc1,-2%,-1%,-21%,4%,-4%,-3%
Cc1cc(C)c2c(=O)n(CC(=O)NC3CCCC3)sc2n1,13µM*,?,.,.,14µM*,-24%
COc1ccc(C(=O)c2coc(-c3ccccc3C(=O)O)c2C(=O)O)cc1,-1%,-1%,-11%,5%,4%,6%
CCCc1nnc(SCc2ccc(OC)cc2)n1N,1%,-1%,18µM*,4%,7%,9%
Cc1cc2c(cc1C)-c1nnnn1C(C)(C)C2,3%,-1%,-4%,7.1µM*,7%,5%
Cc1ccc(S(=O)(=O)Oc2cccc(/C=N/n3cnnc3)c2)cc1,0%,-15%,?,0.89µM*,-9%,-6%
O=[N+]([O-])c1cc2c(cc1/C=N/NS(=O)(=O)c1ccc(Br)cc1)OCO2,?,77%,.,3.2µM*,?,-13%
Cc1ccc(Cn2nnnc2CN2CCC(NC(=O)c3ccc(Br)cc3)CC2)cc1,-3%,2%,-1%,-6%,1%,2%
COc1cc(/C=N/Nc2ccccc2[N+](=O)[O-])ccc1OC(=O)c1ccccc1F,?,-7%,.,-30%,8%,-16%
CC(C)(C)NC(=O)CSc1nccn1Cc1ccccc1,4%,-1%,-5%,2%,2%,5%
CCS(=O)(=O)CCSc1nc(C)cc(C)c1C#N,6%,-9%,-2%,?,13%,3%
N#CC1=C(N)SC(N)=C(C#N)C1Cc1ccccc1,?,9%,11µM*,8.9µM*,-6%,-15%
O=S(=O)(c1ccc(Cl)c(NC(=S)N/N=C/c2ccc(O)cc2)c1)N1CCOCC1,?,?,-27%,10µM*,-4%,?
CCCCn1cnc2cc(C)c(C)cc21,-8%,9%,.,-3%,-4%,1%
Cc1ccc(Nc2nc(-c3c(C)nc4ncccn34)cs2)cc1,14µM*,?,?,?,-5%,?
COc1ccc(CC(=O)OCc2nnc(-c3ccccc3)o2)cc1,-6%,12%,.,5%,7%,-2%
O=S(=O)(Nc1ccc(-n2cccc2)cc1)c1ccc(F)cc1,-1%,-3%,.,10µM*,-16%,?
Cn1c(=O)c2[nH]c(-c3ccccc3Cl)c(O)c2n(C)c1=O,4%,12%,-73%,-8%,-4%,4%
SMILES,Tau ThT inhib,KDM4E inh,HPGD inh,ALDH1A1 inh,Tau fibril FP,Tau fluor cs
COc1ccc(-n2c(=O)c(-c3cccs3)nc3cnc(Oc4ccccc4)nc32)cc1,.,.,-12%,70%,.,.
CSCC[C@H](NC(=O)[C@H](Cc1ccccc1)NC[C@@H](NC[C@@H](N)CS)C(C)C)C(=O)O,25µM*,.,.,-10%,?,-15%
O=C(NCc1ccco1)c1ccc2ccccc2c1,-17%,-4%,32µM*,1%,?,-15%
O=Cc1cn(CC(=O)Nc2ccc3c(c2)OCO3)c2ccccc12,-9%,-2%,.,?,-6%,-9%
CCCCNC(=O)CNC(=S)N(Cc1cc(OC)c(OC)c(OC)c1)C1CCCC1,-1%,5%,-3%,-1%,3%,-4%
CC(C)(C)c1nc2ccccc2c2nnc(SCC(=O)NCc3ccco3)n12,-8%,0%,16µM*,25µM*,-2%,-5%
Cc1cc(C)n2nc(SCc3nnc(SCc4ccccc4C)s3)nc2n1,-12%,2%,25µM*,13%,1%,-13%
Cc1ccccc1NC(=O)Cn1cccc1,-4%,-1%,32µM*,8%,?,-5%
COc1ccc(-c2cc(C(=O)NN)[nH]n2)cc1,?,-10%,-6%,20µM*,9%,0%
CN(C)c1nc(=NCc2ccco2)ss1,8.9µM*,3%,.,10µM*,14µM*,-13%
COc1ccc(CNC(=O)CN2C(=O)CSc3ccc(S(=O)(=O)N4CCOCC4)cc32)c(OC)c1,14%,.,.,.,-2%,0%
COc1cccc(CN(C)C(=O)c2csc3c2CCCC3)c1OC,-5%,-2%,.,-6%,1%,-3%
O=C1S/C(=C\c2ccc(N3CCOCC3)o2)C(=O)N1Cc1ccc(F)cc1,-16%,-1%,?,8.9µM*,-3%,-4%
Cc1cccc(C(=O)Nc2cccc(C(=O)OCc3cc(=O)n4c5c(sc4n3)CCCC5)c2)c1,?,.,.,.,-11%,-14%
CC(C)CNC(=O)c1ccc(C2SCC(=O)N2Cc2ccccc2)cc1 (stereo unspecified),-3%,4%,.,3%,-2%,-7%
Cc1ccccc1-n1nc(C)c(N=O)c1N,13%,8%,.,6%,5%,9%
N#CC1=C(N)NC(SCc2ccccc2)=C(C#N)C12CCCC2,-14%,-7%,?,25µM*,8%,?
O=C(CSc1nc2ccccc2[nH]1)Nc1nc(-c2cccc(Br)c2)cs1,-11%,-4%,-26%,-17%,14µM*,?
Cn1c(O)c(C2=c3ccccc3=NC2=O)[nH]c1=S,?,5%,-14%,5%,7%,-9%
CN(CC(=O)O)CC(=O)O,.,.,0%,-1%[13.5 µM],.,.
